According to PMC4336329 (PLoS ONE, 2015):
Among all 310,000 compounds or so, about 2,200 (0.71%) showed an effect of 50% or more. The effect is printed as a negative number. The sample as a whole holds a higher share of strong results than the screen did.

What follows are compounds tested against human ether-à-go-go-related gene (hERG) potassium channel (human, UniProt Q12809) (assay: primary screen, population patch clamp on CHO cells stably expressing hERG; higher = less effect of the substance).
Procedure: Briefly, Chinese hamster ovary (CHO) cells stably expressing the hERG channel were dislodged from tissue culture flasks and dispensed into PPC plates. […] During the recording, background leak currents were estimated by a 100 ms step to -80 mV from an initial holding potential of -70 mV and subtracted from the subsequent current measurement. The campaign was conducted in two phases using slight differences in recording protocol. In the first phase, the initial voltage pulse used a 100 ms step to -30 mV from a holding potential of -70 mV, a 2 s conditioning step to +25 mV, and a 2 s test step to -30 mV. During the second phase of the screen, the potential during the conditioning step was raised to +45 mV. In both phases of the campaign, a secondary voltage pulse was applied using the same parameters as the second phase initial pulse. The initial and secondary pulses were applied in the absence of compound, and upon application of 1 μM and 10 μM test concentrations. Small molecule effects on hERG current density were quantified by […].

human ether-à-go-go-related gene (hERG) potassium channel, sequence (Q12809 whole entry, looked up): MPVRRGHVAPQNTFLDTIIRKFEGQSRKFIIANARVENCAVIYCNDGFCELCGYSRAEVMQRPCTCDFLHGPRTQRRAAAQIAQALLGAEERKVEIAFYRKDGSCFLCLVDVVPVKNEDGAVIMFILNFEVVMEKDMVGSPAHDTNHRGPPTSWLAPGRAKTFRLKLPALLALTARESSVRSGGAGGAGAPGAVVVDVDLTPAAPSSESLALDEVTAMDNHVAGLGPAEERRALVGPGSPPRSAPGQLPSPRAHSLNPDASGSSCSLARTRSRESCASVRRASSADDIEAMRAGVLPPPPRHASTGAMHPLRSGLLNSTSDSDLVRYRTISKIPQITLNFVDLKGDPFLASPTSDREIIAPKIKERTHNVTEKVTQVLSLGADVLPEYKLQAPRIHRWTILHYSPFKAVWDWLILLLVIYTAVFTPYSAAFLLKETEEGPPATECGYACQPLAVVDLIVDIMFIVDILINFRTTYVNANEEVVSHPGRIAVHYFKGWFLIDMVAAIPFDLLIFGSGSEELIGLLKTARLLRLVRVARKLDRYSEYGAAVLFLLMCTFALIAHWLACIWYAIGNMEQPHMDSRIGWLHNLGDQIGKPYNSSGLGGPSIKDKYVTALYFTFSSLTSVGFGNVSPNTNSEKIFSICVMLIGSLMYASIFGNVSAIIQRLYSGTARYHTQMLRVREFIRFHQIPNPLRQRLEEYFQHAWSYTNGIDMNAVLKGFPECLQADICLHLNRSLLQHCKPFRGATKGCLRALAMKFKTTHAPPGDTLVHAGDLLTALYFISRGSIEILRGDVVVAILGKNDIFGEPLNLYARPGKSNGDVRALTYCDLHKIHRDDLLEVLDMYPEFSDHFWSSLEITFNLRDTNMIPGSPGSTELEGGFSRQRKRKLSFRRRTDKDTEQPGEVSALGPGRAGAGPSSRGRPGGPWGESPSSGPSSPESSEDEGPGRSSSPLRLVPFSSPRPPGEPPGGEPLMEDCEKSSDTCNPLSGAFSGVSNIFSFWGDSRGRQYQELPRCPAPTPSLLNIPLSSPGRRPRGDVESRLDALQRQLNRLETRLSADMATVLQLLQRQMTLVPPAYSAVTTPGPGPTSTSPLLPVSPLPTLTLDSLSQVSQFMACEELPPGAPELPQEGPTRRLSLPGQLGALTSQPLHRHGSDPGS

SMILES | hERG current change (%, negative = inhibition) at 1uM [%]
COc1cc(C(=S)N2CCC(Cc3ccccc3)CC2)ccc1OCC(N)=O | 3.73
COc1cc(OC)cc(-c2nnc(Nc3nc4c(F)cccc4s3)o2)c1 | 6.96
O=C1OC(N2C(=O)CC[C@H]2C(=O)Nc2ccc(F)c(F)c2)c2ccccc21 (stereo partly drawn) | 8.61
CCCCn1c(=N)n(CC(O)COc2ccccc2)c2ccccc21 (stereo not drawn) | -68
CC(=O)c1ccc(NC(=O)CN2CCC(C(=O)c3ccc(F)cc3)CC2)cc1 | 6.3
NC(=O)CCCn1c(C(=O)c2ccc(Cl)cc2)c2ccc([N+](=O)[O-])cc2[n+]1[O-] | -58.2
COc1cc(C(=O)NC2CCN(Cc3nnnn3Cc3ccc(F)cc3)CC2)cc(OC)c1OC | 3.89
CCC(=O)N1CCN(c2ccc(OC)cc2[N+](=O)[O-])CC1 | -0.687
CCn1c(=O)c(C(=O)CN(C)Cc2ccc(F)cc2)c(N)n(Cc2ccccc2)c1=O | -33.6
COc1ccc(C(=O)CCC(=O)N2CCN(c3ccc([N+](=O)[O-])cc3)CC2)cc1 | -28.4
Cc1cccc(NC(=O)CN2CCN(C(=O)C3CCN(C(=O)/C=C/c4ccccc4)CC3)CC2)c1C | -56.6
COC(=O)[C@H](CCSC)NC(=O)Nc1cc(C)ccc1C | 11.7
O=[N+]([O-])c1ccccc1S(=O)(=O)N(CC(O)CN1CCCCC1)c1ccccc1 (stereo not drawn) | 2.79
Cc1ccc(C(=O)NC2CCCN(c3ccc(C(F)(F)F)cn3)C2)cn1 (stereo not drawn) | 2.48
CN1C(=O)c2oc3ccccc3c(=O)c2C1c1ccncc1 (stereo not drawn) | 5.81
OCC1(CCCc2ccccc2)CCN(Cc2cc(F)ccc2F)CC1 | -6.63
COc1ccc(F)c(CN2CCCC(CO)(Cc3cccc(Cl)c3)C2)c1 (stereo not drawn) | 11.8
CCc1nnc(NC(=O)C(C)N2C(=O)C3C4C=CC(C4)C3C2=O)s1 (stereo not drawn) | 3.03
Cc1ccc(C(=O)N/C(=C\c2ccc(-c3cc(Cl)ccc3Cl)o2)C(=O)NCc2cccnc2)cc1 | 5.35
Cc1cccn2c(=O)c3cc(C(=O)NCCc4ccccc4)c(=N)n(CC4CCCO4)c3nc12 (stereo not drawn) | -91
CN1CCN(CC(O)COc2ccc(Cl)cc2)CC1.Cl (stereo not drawn) | -5.93

SMILES | hERG current change (%, negative = inhibition) at 1uM [%]
CCN(CC)c1ccc(/C=N/N2CCN(Cc3ccccc3)CC2)c(O)c1 | -0.743
C=CCOc1ccccc1CNCCc1ccc(S(N)(=O)=O)cc1.Cl | -6.97
CCOC(=O)C1CCN(C/C=C/c2ccccc2)CC1 | 4.64
O=c1[nH]c2cc3c(cc2cc1CN(Cc1ccco1)C(=S)NCC1CCCO1)OCCO3 (stereo not drawn) | 15.1
O=C(NCCCN1CCOCC1)c1onc(CSc2ccccc2)c1C(=O)NCCCN1CCOCC1 | 14.7
O=C1[C@H]2[C@@H](C(=O)N1c1cc(Cl)cc(Cl)c1)[C@]1(C(=O)Nc3ccccc31)N1CCC[C@@H]21 | 4.86
CN(CC(=O)Nc1ccc(Cl)c(C(F)(F)F)c1)C(=O)c1cn2ccccc2n1 | 5.27
O=C(Cn1cnc(S(=O)(=O)N2CCCC2)c1)Nc1cccc(F)c1 | 14.4
Cc1ccc(-c2nn3c(C)nnc3s2)cc1NC(=O)COc1ccc(Cl)cc1 | -74.3
CCOC(=O)c1c(NC(=O)CN2CCOCC2)sc2c1CC(C)(C)OC2 | 11.7
COc1cccc2c1OCC(C(=O)OCc1cccnc1)=C2 | 10.4
COCc1cc(=O)[nH]c(Nc2nc(C)c3cc(OC)ccc3n2)n1 | 10
CCCCNC(C(=O)Nc1ccc([N+](=O)[O-])cc1Br)c1ccccc1 (stereo not drawn) | 10.5
COc1ccc(C(=O)N2CCN(C3CCCCC3)CC2)c(OC)c1 | -75
Cc1ccccc1N1CCN(C2CCCN(C(=O)c3cc(CC(C)C)nn3C)C2)CC1 (stereo not drawn) | 5.95
CC(c1ccncn1)N(C)C(=O)c1ccc2oc(Cc3ccccc3)nc2c1 (stereo not drawn) | 9.8
CCOC(=O)C1(Cc2cccc(OC)c2)CCN(Cc2cnc(C)s2)CC1 | 11
CC1(c2ccc([N+](=O)[O-])cc2)Nc2ccccc2S1 (stereo not drawn) | 10.9
CN(CC(=O)Nc1ccccc1C(F)(F)F)C(=O)COc1ncnc2sccc12 | 6.31
CCn1cc(C(=O)NCc2ccco2)c2cc(OC)c(OC)cc2c1=O | -8.54
COc1cccc(NC(=O)Nc2nnc(CC(=O)Nc3ccccc3)s2)c1 | 6.56

SMILES | hERG current change (%, negative = inhibition) at 1uM [%]
CCC(=O)Nc1ccc(NC(=S)NC(=O)/C=C/c2ccco2)cc1 | 6
COc1ccc(S(=O)(=O)NCCc2csc(-c3cccnc3)n2)cc1 | -9.72
COc1cc(OC)cc(C(=O)NCCCn2ccnc2)c1 | 18.8
Cc1c(C(=O)N2CCC3(CC2)CC(=O)c2ccccc2O3)cccc1[N+](=O)[O-] | -83.9
CN(C)CCCN(C(=O)c1ccco1)c1nc2ccc(Cl)cc2s1.Cl | -14.7
O=C1N=C(N2CCOCC2)S/C1=C/c1ccc(-c2ccc(F)cc2)o1 | 9.65
CCOC(=O)c1c(C)[nH]c(N=Nc2cccc(OC)c2)c1C | 6.77
Cc1onc(-c2ccccc2Cl)c1C(=O)N1CCN(c2ccccc2)CC1 | 1.1
CCN1CCCC1Cn1cnc2c([nH]c3ccc(C)cc32)c1=O (stereo not drawn) | -63.4
Cc1ccc(S(=O)(=O)N2CCN(C3CCN(Cc4ccccc4)CC3)CC2)cc1.O=C(O)C(=O)O | -75.3
COC(=O)Nc1c(C(=O)OC)cc(OC)c(OC)c1OC | 6.05
O=C(c1ccc(C(F)(F)F)cc1)C1CCCN(C2CCSCC2)C1 (stereo not drawn) | -64.4
CCOC(=O)c1ccc(NC(=S)N(CCCN2CCCCCC2)Cc2ccco2)cc1 | -31.7
Cc1ccc(C(=O)N2CCN(c3ccc([N+](=O)[O-])cc3-n3cccc3)CC2)cc1 | -16.4
Cc1cc(Oc2ccc(-c3ccccc3)cc2)nc(N2CCOCC2)n1 | 2.61
COc1ccc(S(=O)(=O)N2CCOCC2)cc1NC(=O)c1cccc(Cl)c1 | 6.86
N=c1c(S(=O)(=O)c2ccc(Cl)cc2)cc2c(=O)n3ccccc3nc2n1Cc1cccnc1 | 7.26
Cc1cc(C)cc(NC(=S)NCCN(C2CCCCC2)C2CCCC2)c1 | -59.7
Cc1cc(Cl)ccc1OCC(=O)NNC(=O)CCOc1ccccc1 | -0.757
Cn1cccc1C(=O)NCC(c1ccc(F)cc1)N1CCOCC1 (stereo not drawn) | 5.02
Cc1c(CC(=O)N2C[C@H]3C[C@@H](C2)c2cccc(=O)n2C3)c(=O)oc2cc3occ(C(C)(C)C)c3cc12 | -56.8

SMILES | hERG current change (%, negative = inhibition) at 1uM [%]
COc1ccccc1C(=O)C1CCCN(C(=O)c2cccc(-n3cccn3)c2)C1 (stereo not drawn) | 9.07
Cc1ccsc1C(=O)C1CCCN(Cc2cccn2-c2ccccn2)C1 (stereo not drawn) | -81.7
CCOc1ccccc1NC(=O)C(NCC1CCCCC1)c1ccccc1 (stereo not drawn) | 8.03
CCOC(=O)c1c(CN(CC)CC)n(C)c2cc(Br)c(O)cc12.Cl | -45
NC(=O)CSc1nc(-c2ccccc2)c(-c2ccccc2)o1 | 8.48
CCOC(=O)c1ccc(NC(=S)N(CCCN2CCCCC2)Cc2ccco2)cc1 | -71.3
CCOC(=O)C1C(=O)CC(C)(O)C(C(=O)OCC)C1c1ccc(OC)cc1 (stereo not drawn) | -0.912
CC(=O)/C(=C\N(C)C)Sc1ccc(C)cc1 | 27.2
COc1ccc(C(=O)NCCN2CCN(C(=O)c3ccc(OC)c(OC)c3)CC2)cc1OC | 13.2
O=[N+]([O-])c1cccc(N(CC(O)CN2CCCCC2)S(=O)(=O)c2ccccc2)c1 (stereo not drawn) | -24.2
CCN(CC)CCN1C(=O)Cn2c(C)c(C)c3cccc1c32.O=C(O)C(O)C(O)C(=O)O | -56.1
CC(CCc1ccccc1)NCC(O)c1cccc([N+](=O)[O-])c1.Cl (stereo not drawn) | -8.42
Br.CC(C)(C)c1ccc(CN2C3=NCCCN3c3ccccc32)cc1 | -79.7
O=C(CCn1c(=O)[nH]c2ccccc2c1=O)NCCCN1CCN(c2cccc(Cl)c2)CC1 | -30
CC1CCN(CCOc2ccc(C(=O)c3ccccc3)cc2)CC1.O=C(O)C(=O)O | 3.49
CC(C)C[C@@H](COc1ccccc1)N1CCN(Cc2ccccc2)CCC1=O | -4.6
CC(=O)c1cccc(OCC(O)CN2CCN(S(=O)(=O)c3c(F)cccc3F)CC2)c1.O=C(O)C(=O)O (stereo not drawn) | 1.4
COCCCNC(=O)c1cc2c(=O)n3cccc(C)c3nc2n(C(C)C)c1=N | -46.1
